GPR151 ag: activators of human GPR151. Q8TDV0. PathHunter beta-arrestin GPR151 cells, luminescence. activation, % at 11.2 µM. hit rate 1% among 650,000; in the data active = activation above about 4.9%
TEAD-YAP block: TEAD-YAP interaction inhibition; inhibition, % at 9.12 µM; AID 1259422; HEK-TIYL cells, TEAD-Gal4/YAP UAS-luciferase luminescence; hit rate 1.4% among 640,000; in the data active = inhibition above about 32%
MITF inh: blocks human microphthalmia-associated transcription factor; inhibition, % at 2.6 µM; AlphaScreen MITF homodimerization, bead proximity signal; hit rate 0.91% among 650,000; O75030; in the data active = inhibition above about 50%
FBW7 act: human FBW7 E3 ligase activation, primary screen. normalized activity (activation), % at 26.1 µM. AlphaScreen FBW7–phospho-cyclin E peptide binding, activator screen. hit rate 0.13% among 650,000. AID 1259310. Q969H0; in the data active = normalized activity above about 1.9%;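 also: purified mutant Fbw7 with reduced substrate affinity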
Target sequence (Q969H0 whole entry, looked up): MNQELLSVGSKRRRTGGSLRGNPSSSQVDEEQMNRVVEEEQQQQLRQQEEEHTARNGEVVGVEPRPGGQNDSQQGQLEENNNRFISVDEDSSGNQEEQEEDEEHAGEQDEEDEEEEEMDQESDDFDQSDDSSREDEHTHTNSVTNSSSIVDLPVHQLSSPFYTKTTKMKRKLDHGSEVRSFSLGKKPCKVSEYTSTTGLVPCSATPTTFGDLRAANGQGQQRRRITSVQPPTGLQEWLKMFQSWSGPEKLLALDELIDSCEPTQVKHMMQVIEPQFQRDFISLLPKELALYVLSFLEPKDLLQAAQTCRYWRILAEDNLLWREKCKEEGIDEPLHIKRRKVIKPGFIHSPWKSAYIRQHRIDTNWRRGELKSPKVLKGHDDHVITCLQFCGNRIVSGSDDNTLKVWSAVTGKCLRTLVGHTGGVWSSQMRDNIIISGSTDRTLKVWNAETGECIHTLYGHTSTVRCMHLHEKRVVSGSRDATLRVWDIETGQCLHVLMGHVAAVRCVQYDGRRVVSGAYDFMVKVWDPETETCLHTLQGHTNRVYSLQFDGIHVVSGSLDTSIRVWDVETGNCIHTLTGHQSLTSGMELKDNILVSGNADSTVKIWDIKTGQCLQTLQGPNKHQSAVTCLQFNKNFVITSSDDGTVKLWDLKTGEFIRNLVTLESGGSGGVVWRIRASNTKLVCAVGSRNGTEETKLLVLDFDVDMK
A number is an active result; n = inactive. An excerpt weighted towards active compounds, which were near 3.5% of everything screened.

SMILES | GPR151 ag | TEAD-YAP block | MITF inh | FBW7 act
CCNC(=O)c1ccc(CN2CCN(c3ccccc3)CC2)cc1 | n | n | n | n
CCOC(=O)c1sc(NC(=O)c2cc(Cl)ccc2[N+](=O)[O-])nc1-c1ccccc1 | n | n | n | n
Cn1ccc2cc(Nc3nccc(-c4cncc(N5CCOCC5)c4)n3)ccc21 | n | 81 | n | n
C=C(C)C(=O)OCc1ccc(C#N)cc1 | n | n | n | n
O=S(=O)(c1cccs1)N1CCc2nc(-c3ccccn3)nc(N3CCOCC3)c2C1 | n | n | n | n
CC1=NC2(CCCCCC2)Cc2ccccc21 | n | n | n | n
COc1ccc(-c2nc3ccccc3c(=O)n2NC(=O)c2ccc([N+](=O)[O-])c(C)c2)cc1OC | n | n | n | n
CC(C)[C@H](CO)Nc1nc(-c2cccc(C(N)=O)c2)cnc1N | n | n | n | n
O=C(CCc1ccc(S(=O)(=O)N2CCOCC2)cc1)N/N=C/c1ccc(O)c(O)c1O | n | n | 54 | n
CC(C)c1ccc2oc(-c3ccc(N)cc3)nc2c1 | n | 80 | n | n
N#CC1=C(N)N(c2cc(C(F)(F)F)ccc2Cl)C2=C(C(=O)CCC2)C1c1cccs1 (stereo not drawn) | n | n | n | n
Oc1ccc(CCNc2nc(-c3ccc(N4CCOCC4)nc3)nc3c2ncn3-c2ccccc2)cc1 | n | 40.8 | n | n
CC(NC(=O)CSc1cccc[n+]1[O-])C1CC2CCC1C2 (stereo not drawn) | n | n | n | n
CC(=O)Nc1nc2ccc(NC(=O)c3c([N+](=O)[O-])cnn3C)cc2s1 | n | 53.0 | n | n
CCN(CC)c1ccc(C(=O)Nc2sc3c(c2C#N)CCCC3)cc1 | n | n | n | n
COc1cccc(-c2nnc(NC(=O)C3COc4ccccc4O3)o2)c1 (stereo not drawn) | n | n | n | n
O=C(Cn1ncc2c1-c1ccccc1OC2)Nc1cccnc1Cl | n | n | n | n
c1ccc(C2=NNC(=NC3CC3)SC2)cc1 | n | 80.0 | n | n
COc1ccc(/C(C)=N/Nc2ccc(C(=O)O)cc2)c(OC)c1 | n | 48.0 | n | n
COc1ccc(S(=O)(=O)Oc2ccccc2NC(C)=O)c2ccccc12 | n | 55 | n | n
COc1ccc2[nH]c(=O)c(=O)[nH]c2c1 | n | n | n | n
CCOc1cc(C(=O)N/N=C/c2ccc(O)cc2O)cc(OCC)c1OCC | n | 72.2 | n | n
O=C(Nc1c2c(nn1-c1ccc([N+](=O)[O-])cc1)CS(=O)(=O)C2)c1c(F)cccc1Cl | n | n | n | n
Cc1noc(C)c1-c1nc(NCc2nc3ccccc3[nH]2)c2ncn(-c3ccsc3)c2n1 | n | n | n | n
O=C1Cc2ccccc2C2(CCN(Cc3ccc(C(=O)c4ccccc4)cc3)CC2)N1 | n | 36 | n | n
SMILES | GPR151 ag | TEAD-YAP block | MITF inh | FBW7 act
Cc1cc(C)n2c(SCc3nnc(-c4ccccc4Br)o3)nnc2n1 | n | n | n | n
Cc1c(Br)c(C(F)(F)F)nn1CC(=O)NCc1ccc(F)cc1C(F)(F)F | n | 36.0 | n | n
COc1ccc(CCNc2nc(-c3ccc(C(=O)N4CCN(C)CC4)cc3)nc3c2ncn3-c2ccccc2)cc1 | n | 41.3 | n | n
COc1cc(/C=C2/SC(=Nc3ccc(O)cc3)NC2=O)ccc1O | n | 49 | n | n
COc1ccc(O)c(/C=N/NC(=S)Nc2cccc(C(=O)O)c2)c1 | n | n | 104 | n
O=Cc1ccc(OCC(=O)Nc2ccc(F)cc2)c(Cl)c1 | n | n | n | n
CC(=O)N(C1=C(N(C)C)C(=O)c2ccccc2C1=O)c1cc(C)cc(C)c1 | n | 85.0 | n | n
c1cnc2c(CN3CCc4nnc(C5CCCO5)n4CC3)cccc2c1 (stereo not drawn) | n | n | n | n
OCC1CCCN1c1cc(Nc2ccccc2)ncn1 (stereo not drawn) | n | n | n | n
CC1=NN(c2cccc(C(=O)O)c2)C(=O)/C1=C\c1ccccc1O | n | n | 57 | n
CCNC(=O)/C(C#N)=C/c1c(Oc2cccc(C)c2C)nc2c(C)cccn2c1=O | n | 35 | n | n
CN(CC(=O)Nc1cccc(F)c1)CC(=O)Nc1ccccc1-c1ccccc1 | n | n | n | n
O=C(Cc1ccc(Cl)cc1)NCc1cccs1 | n | n | n | 9.5
C/C(=N\NC(=O)C1COc2ccccc2O1)c1ccc(Br)cc1 (stereo not drawn) | n | 38 | n | n
Cc1ccccc1-c1nc(CS(=O)CC(=O)NCCC2=CCCCC2)c(C)o1 (stereo not drawn) | n | n | n | n
O=S(=O)(c1ccc(NC(=S)N/N=C/c2cccc(O)c2O)cc1)N1CCOCC1 | n | n | 59.4 | n
O=C(Nc1nc(-c2ccccc2)cs1)c1cc([N+](=O)[O-])ccc1Br | n | n | n | n
CN1/C(=C/c2cccc[n+]2C)Sc2ccccc21 | n | 70 | n | n
O=C(Nc1ccc([N+](=O)[O-])cc1)c1cccc(S(=O)(=O)Nc2cccc(F)c2)c1 | n | 33 | n | n
CC(C)CCC1=NN(C(=O)C(=O)NCCc2ccccc2)C(O)(C(F)(F)F)C1 (stereo not drawn) | n | n | n | n
Cc1ncc([N+](=O)[O-])n1S(=O)(=O)c1cccc2ccccc12 | n | n | n | 2.3
CC1=NOC(=O)/C1=C\c1ccc(-c2ccc(N3CCCCC3)c([N+](=O)[O-])c2)o1 | n | n | n | n
COC(=O)C1=CN(Cc2ccc(OC)cc2)C=C(C(=O)OC)C1c1ccc(OC)c(OCc2ccccc2)c1 | n | 50.1 | n | n
CCSc1nc2c(c(=O)[nH]c(=O)n2C)n1CCc1ccc(OC)cc1 | n | 43 | n | n
O=[N+]([O-])C1(Cl)COC(c2cccc(Cl)c2)OC1 (stereo not drawn) | n | n | n | n
SMILES | GPR151 ag | TEAD-YAP block | MITF inh | FBW7 act
O=C(O)c1cc2c([nH]c1=O)CCCC2 | n | n | n | n
CC(C)NC(=O)c1ncoc1-c1ccc(F)cc1 | n | n | n | n
COc1ccc(N2C(=O)/C(=C\c3ccc([N+](=O)[O-])s3)C(=O)NC2=S)cc1 | n | n | 59 | n
CCCCc1nc2ccccc2c(C(=O)O)c1C | n | n | n | n
COc1ccc(/C=C(\NC(=O)c2ccco2)C(=O)Nc2ccc(C)c(C)c2)cc1 | n | n | n | n
Cc1nc2ccccn2c1-c1csc(N)n1 | n | 44 | n | n
CCCCOc1ccc(C(=O)NO)cc1OC | n | 39.7 | n | n
CC(C)N(CCNc1nc(N2CCCC2CO)nc2c1ncn2Cc1ccc(C(F)(F)F)cc1)C(C)C (stereo not drawn) | n | n | n | n
COc1cccc(/C=N/NC(=O)c2cccc(NC(=O)c3ccccc3F)c2)c1O | n | 63.9 | n | n
CC(C)NC(=O)CN(c1ccc(Br)cc1)S(C)(=O)=O | n | n | n | 1.9
COc1ccc(N(/C=C2\Sc3ccccc3C2=O)C(=O)c2cccc(Cl)c2)cc1 | n | 51 | n | n
CCCNc1ccnc2c(-c3cccc(/C=C/C(=O)O)c3)cnn12 | n | 63.9 | n | n
CCN(CC)C(=O)N1CCN(c2ccc(N=C(NC(=O)OC)NC(=O)OC)cc2)CC1 | n | n | n | n
CC[n+]1c(/C=C/c2ccc(N(C)C)cc2)sc2cc(C)ccc21 | n | 89 | n | n
CCOC(=O)C1CCCN(C(=O)c2cc3c(-c4cccc(OC)c4)nn(C)c3s2)C1 (stereo not drawn) | n | 38 | n | n
CCOC(=O)N1CCC(NC(=O)C2CC23CCN(Cc2ccc(C)o2)CC3)CC1 (stereo not drawn) | n | n | n | n
CCCCOc1ccc(CSCCN=C(N)N)cc1 | n | n | n | n

Assay outcomes from PubChem BioAssay.
